# Screening data deposited in PubChem BioAssay by National Center for Advancing Translational Sciences (NCATS).
# Many of the other results were omitted from the sample, so hits are more common in it than they were.
# KDM5B inh = Primary screen for KDM5B Histone Demethylases FDH-coupled qHTS; KDM5B demethylase, FDH-coupled NADH fluorescence (FDH is formaldehyde dehydrogenase); Potency, µM (titrated, usually from 57.7 µM), most hits filed as inhibitors; AID 1347165, 2019; Lysine-specific demethylase 5B (Homo sapiens), Q9UGL1; 220,000 compounds, 2.6% hits; active = well fitted inhibition curve with a large enough effect; also: 0% is about no effect; nearly all actives have a fitted effect of over 70% in size
# Target sequence (Q9UGL1 whole entry, looked up): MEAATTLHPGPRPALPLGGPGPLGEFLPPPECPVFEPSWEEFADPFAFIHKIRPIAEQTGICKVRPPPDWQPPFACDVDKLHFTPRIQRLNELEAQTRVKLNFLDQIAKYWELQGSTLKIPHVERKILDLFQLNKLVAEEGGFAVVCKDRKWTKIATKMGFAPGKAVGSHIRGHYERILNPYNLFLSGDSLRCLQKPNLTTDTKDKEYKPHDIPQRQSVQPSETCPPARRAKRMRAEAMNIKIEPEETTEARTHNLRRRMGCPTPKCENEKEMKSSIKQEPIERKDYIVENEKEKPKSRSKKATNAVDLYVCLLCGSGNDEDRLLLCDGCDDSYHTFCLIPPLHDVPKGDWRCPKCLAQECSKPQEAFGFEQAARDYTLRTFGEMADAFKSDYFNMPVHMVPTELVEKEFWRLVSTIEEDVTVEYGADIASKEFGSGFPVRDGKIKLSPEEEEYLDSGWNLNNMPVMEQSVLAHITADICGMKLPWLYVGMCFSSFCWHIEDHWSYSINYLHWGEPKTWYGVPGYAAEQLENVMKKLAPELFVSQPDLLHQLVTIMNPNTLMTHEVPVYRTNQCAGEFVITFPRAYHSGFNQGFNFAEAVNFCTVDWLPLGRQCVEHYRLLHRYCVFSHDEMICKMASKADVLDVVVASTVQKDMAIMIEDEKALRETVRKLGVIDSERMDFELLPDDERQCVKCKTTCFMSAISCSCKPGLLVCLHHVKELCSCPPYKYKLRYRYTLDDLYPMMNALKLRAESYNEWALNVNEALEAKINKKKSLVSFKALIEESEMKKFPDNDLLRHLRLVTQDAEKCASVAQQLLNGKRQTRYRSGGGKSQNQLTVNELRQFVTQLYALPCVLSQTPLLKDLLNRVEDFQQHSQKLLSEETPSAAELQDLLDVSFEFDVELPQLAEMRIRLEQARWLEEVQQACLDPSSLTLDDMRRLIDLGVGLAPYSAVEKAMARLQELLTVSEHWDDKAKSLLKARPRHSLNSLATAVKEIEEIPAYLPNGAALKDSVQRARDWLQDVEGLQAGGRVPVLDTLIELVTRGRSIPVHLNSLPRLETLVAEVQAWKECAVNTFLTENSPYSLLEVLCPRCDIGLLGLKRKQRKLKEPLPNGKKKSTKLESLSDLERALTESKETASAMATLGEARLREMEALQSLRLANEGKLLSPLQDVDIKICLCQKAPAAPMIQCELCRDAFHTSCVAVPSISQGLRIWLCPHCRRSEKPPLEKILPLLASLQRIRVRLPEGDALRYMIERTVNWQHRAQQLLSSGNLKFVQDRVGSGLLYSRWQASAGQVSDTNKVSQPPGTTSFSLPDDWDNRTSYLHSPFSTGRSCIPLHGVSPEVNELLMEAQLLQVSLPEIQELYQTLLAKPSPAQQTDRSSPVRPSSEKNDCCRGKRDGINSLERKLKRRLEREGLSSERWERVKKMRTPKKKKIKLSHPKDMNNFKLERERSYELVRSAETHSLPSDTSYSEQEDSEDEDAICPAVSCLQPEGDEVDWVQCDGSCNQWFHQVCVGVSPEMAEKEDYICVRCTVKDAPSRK
#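 Inhibition is measured as reduced NADH fluorescence generation from FDH coupling to formaldehyde release. Truncated KDM5BΔAP at 200 nM final acts on H3K4me3 peptide (12.5 µM in substrate mix) in pH 7.5 HEPES buffer with Tween-20, 30 min, room temperature.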
# An asterisk follows results filed as active; i = inactive. Potency is read from the fitted curve at half-maximal effect.
SMILES,KDM5B inh
Cc1ccc(CN(C(=O)CC23CC4CC(CC(O)(C4)C2)C3)C2CC2)o1,i
CNC(=O)c1cc(-c2ccc(OC)c(OC)c2)cc2c1OCCN2Cc1cccnc1,32µM*
Cc1[nH]c2ccc(F)cc2c1CC(=O)NCC(C)C,i
CN1C(=O)c2cccn2CC1CNC(=O)c1cn[nH]c1-c1ccc(F)cc1 (centres undefined),i
COc1ccc(C2CC(=O)Nc3cc(OC)cc(OC)c32)cc1 (centres undefined),i
COc1ccc(N2Cc3cccc(C(=O)NCc4ccc(F)cc4)c3C2=O)cc1,i
Cc1ccc(C(C)NC(=O)Nc2cccc(Cl)c2)c(C)c1 (centres undefined),i
O=C(NCC1CCCO1)c1ccc2c(c1)CC(=O)N2Cc1ccccc1 (centres undefined),i
CCCCCCOc1ccc(/C=C(/C#N)c2ccccn2)cc1,i
O=C(C1CCCN1c1nc2ncccc2o1)N1CCOCC1 (centres undefined),28µM*
CCCC(=O)NC(C)C(=O)N1CCN(c2ccccn2)CC1 (centres undefined),25µM*
Cc1ccc(C(=O)N[C@H]2CO[C@H]3[C@@H]2OC[C@@H]3Nc2nccc(-c3ccc4c(c3)OCO4)n2)cc1,28µM*
N#Cc1ccnc(N2CCN(C(=O)Nc3ccc(F)cc3)CC2)c1,i
Brc1ccc(-c2ccnc3ncnn23)s1,i
Cn1cc(-c2cc(C(F)F)c3c(C4CC4)nn(CC(=O)O)c3n2)cn1,i
CCc1ccc(NC(=O)c2cc3n(n2)CC(c2ccc4c(c2)OCO4)OC3)cc1 (centres undefined),32µM*
CN(C)C(=O)c1ccc2c(c1)N(C)C(CC(=O)NC(C)(C)c1ccccc1)CO2 (centres undefined),i
COc1ccc(Cl)cc1-c1cc2c(cn1)CN(Cc1cccnc1)CCN2,32µM*
O=C(NCc1nnc2n1CCC2)c1ccc2nc(-c3ccc(F)cc3)cn2c1,32µM*
COCCNC(=O)CCc1ncc(-c2ccc(C)c(C)c2)o1,i
CCOc1ccccc1C(=O)N1CCC2(CC1)CN(c1ccncn1)CC2CO (centres undefined),i
Cc1cc(S(=O)(=O)NCCO)ccc1F,i
COc1cccc(N2C(=O)NC(=NC3CCCCC3)C23CCN(Cc2ccsc2)C3)c1 (centres undefined),i
CN(CCCc1[nH]nc(N)c1C#N)c1nc(-c2ccccc2)nc2ccccc12,i
COCCNc1cc2c(cn1)CN(Cc1ccccc1)CCN2,i
SMILES,KDM5B inh
Cc1ccc(NC(=O)Cc2nc(-c3ccccc3)oc2C)nc1,i
CCCCCn1nc(C(=O)OCC(=O)NCC(F)(F)F)c2ccccc2c1=O,i
CCCNc1nc2ccccc2nc1C(=O)Nc1ccc(C)cc1,i
CC(=O)Nc1cccc(NC(=O)CS(=O)(=O)c2cn(CC(=O)N3CCOCC3)c3ccccc23)c1,i
CCCc1ccc(/C(C)=N/NC(=O)C2CC2c2ccccc2)cc1 (centres undefined),i
O=C(CC1CCCC1)N1CCN(c2nc3ccccc3o2)CC1,i
Cc1cnc(C(=O)N2CCCC(c3nc(C4CCOCC4)no3)C2)cn1 (centres undefined),32µM*
CC(OC(=O)Cn1cnc2c1c(=O)n(C)c(=O)n2C)C(=O)Nc1cccc(C#N)c1 (centres undefined),i
O=C(NCCNS(=O)(=O)c1cccc2nonc12)c1ccc2cc[nH]c2c1,i
C[S+](=O)([O-])N1CCC(Cn2ccc3c(N4CCOCC4)nc(-c4cccc5[nH]ncc45)cc32)CC1,13µM*
CN(CC(=O)Nc1ccc(F)cc1)C(=O)COC(=O)Cc1n[nH]c(=O)c2ccccc12,i
Cc1noc(-c2cccc(F)c2)c1C(=O)NCc1cccc2ccccc12,i
COc1ccccc1Cn1ccnc1SCC(=O)Nc1ccc(C(C)=O)cc1,i
CC(C)(C)c1cc(SCc2ccc(C#N)cc2)cc(C(C)(C)C)c1O,i
COc1ccc(-c2c(NC(=O)c3ccccc3)oc3ccccc3c2=O)cc1,i
O=C(OCc1nc2ccccc2o1)c1cccc(F)c1,i
O=C(CCc1nc2ccccc2[nH]c1=O)N1CCN(CCn2cncn2)CC1,18µM*
Cc1ccc(CN2CC(Oc3ccc(-c4noc(-c5cccnc5)n4)cc3)C2)o1,i
O=C(NCc1ccccc1)NCC1CCCN(Cc2ccccn2)C1 (centres undefined),i
N#Cc1ccccc1S(=O)(=O)N1CCN(C(=O)c2ccc(Cn3nnc4ccccc43)cc2)CC1,i
CSC1=N/C(=C\c2ccc(OC(C)=O)cc2)C(=O)S1,i
CN(CCC(=O)c1cccs1)CCC(=O)c1cccs1,i
COCCOc1cc(-c2noc([C@@H]3CCCN3CC3CC3)n2)ccn1,i
CC1CCCN(CCS(=O)c2ccccc2)C1 (centres undefined),i
Cc1nn(C)c(C)c1CC(=O)Nc1nc(C2CC2)cs1,i
SMILES,KDM5B inh
COc1ccc(C(=O)N2CC(Oc3ccc(-c4nc(-c5ccccc5)no4)cc3)C2)cc1,i
COc1ccc(-c2cccc(CCOc3cnc4c(ccn4CC(=O)O)c3)c2)c(C)c1,40µM*
COCCN1CCC2(C1)CN(C)c1ccc(C(=O)NCc3ccccc3)cc12 (centres undefined),35µM*
Cc1cc(=O)n2c(C(=O)NCc3ccccc3)c(C(=O)Nc3cccc(C)c3C)sc2n1,i
O=C(COc1ccc(F)cc1)N1CCCN(c2cc(-c3ccc(Br)cc3)[nH]n2)CC1,i
COc1ccc(/C(C)=N/OC(=O)c2ccc(OC(C)C)cc2)cc1OC,i
O=C(C1CCCC1)N1CCN(c2nc3ccccc3o2)CC1,i
COc1cc(/C(Cl)=N/O)cc(OC)c1OC,i
Cc1nc2cc(NC(=O)c3ccc(C)c(F)c3)ccc2o1,i
Cc1cccc(OCC(O)CN2CCCN(c3ccc(C(F)(F)F)cn3)CC2)c1 (centres undefined),i
COc1ccc(-c2cc(-c3c(C)noc3C)c3cncn3c2)cc1,32µM*
COc1ccc2[nH]c(C)c(C(=O)CN3CCC(C(N)=O)CC3)c2c1,i
CCN(CC)S(=O)(=O)c1cccc(NC(=O)COC(=O)c2nn(C)c(=O)c3ccccc23)c1,i
c1cncc(-c2cnc3n[nH]c(-c4ccc5c(c4)OCO5)c3n2)c1,i
c1coc(-c2noc(CN3CCCC3c3nc(-c4ccncc4)no3)n2)c1 (centres undefined),i
COCCN1CCOc2nc(-c3ccc(F)c(Cl)c3)ncc2C1=O,i
Cc1[nH]c(=O)[nH]c(=S)c1C#N,i
COc1cc(CN2CC[C@H](c3nc4ccccc4o3)C2)cc(OC)c1OC,i
O=C(CCn1ccc2ccccc21)NC1CCCCCC1,i
Cc1nc(COc2ccccc2C(=O)Nc2nc(-c3ccccc3)cs2)no1,i
Cc1cccc(C)c1NC(=O)CCc1c[nH]c2ccccc12,i
COc1ccc(C(=O)NC2CCN(c3cc(C(F)(F)F)ncn3)CC2)cc1,i
Cc1noc(C)c1-c1cc2c(cc(-c3ccccc3)n2C)c(-c2ccnn2C)n1,i
Cc1ccccc1CNC(=O)CC(C)C,i
